# Source: the supplement of paper PMC9399229
# Structures can show the parent of a compound that is named as a salt. The full ranking holds about 1,900 compounds; the median of “relative cell viability (CellTiter-Glo), compound plus cabozantinib, relative to the cabozantinib arm (arm median 1.05; reference not stated)” is about 1.1, and the lowest 2% start at about 0.15. Shown is part of a subset that was picked to be rich in the lowest values.
# System: Hep3B
# Experiment: relative cell viability (CellTiter-Glo), compound plus cabozantinib, relative to the cabozantinib arm (arm median 1.05; reference not stated) (fraction); higher = more viable cells (less growth inhibition)
# Details: cabozantinib 2 µM; 4 days
row,SMILES,relative cell viability
1,O=C(O)Cc1cccc(OCCCN(Cc2cccc(C(F)(F)F)c2Cl)CC(c2ccccc2)c2ccccc2)c1,1.15
2,CCOC(=O)c1ccc(N2NC(=O)C(=Cc3ccc([N+](=O)[O-])o3)C2=O)cc1,1.02
3,CCOCC(O)COc1ccc(NC(=O)CC[S+](C)C)cc1 (stereo not drawn) [Suplatast Tosylate],1
4,CC1(C)CNc2cc(NC(=O)c3cccnc3NCc3ccncc3)ccc21 [Motesanib Diphosphate (AMG-706)],1.09
5,C=CC(=O)Nc1cccc(Nc2nc(Nc3ccc(NC4CN(CCF)C4)cc3OC)ncc2C(F)(F)F)c1,0.885
6,Cc1ccc(S(=O)(=O)n2c(N)nc3ccccc32)cc1 [ML130 (Nodinitib-1)],1.2
7,Cc1ccc2c(=O)c3cccc(CC(=O)O)c3oc2c1C [DMXAA (Vadimezan)],1.17
8,O=c1cc(CN2CCOCC2)occ1OCCCCCSc1ccnc2cc(C(F)(F)F)ccc12,1.13
9,Cc1c(-c2ccc(O)cc2)n(Cc2ccc(OCCN3CCCCCC3)cc2)c2ccc(O)cc12 [Bazedoxifene HCl],0.867
10,Cc1cccc(-c2[nH]c(CNc3ccccc3F)nc2-c2ccc3ncnn3c2)n1,1.1
11,CC(C=CC(=O)NO)=CC(C)C(=O)c1ccc(N(C)C)cc1 (stereo not drawn) [Trichostatin A (TSA)],0.165
12,CNCc1ccc(C)c(NC(=O)c2ccc(Nc3nc(-c4ccccc4)c4ccccc4n3)cc2)c1,0.858
13,CC(C)N(CC[C@H](c1ccccc1)c1cc(CO)ccc1O)C(C)C,1.1
14,O=C(c1cccc(Cl)c1F)N1CCN(Cc2cccc(Nc3nccs3)n2)CC1,1.06
15,O=C(Nc1cccc(Cl)c1)c1ccccn1,1.02
16,Clc1ccc(NN=C(c2ccccc2)c2ccccn2)nc1,0.087
17,C[C@H](CCC(=O)O)[C@H]1CC[C@H]2[C@@H]3C[C@H](O)[C@@H]4C[C@H](O)CC[C@]4(C)[C@H]3CC[C@]12C [Hyodeoxycholic acid (HDCA)],1.11
18,COC(=O)[C@H](CCSC)NC(=O)c1ccc(NC[C@@H](N)CS)cc1-c1ccccc1,1.16
19,NC1(Cc2ccc(Cl)cc2)CCN(c2ncnc3[nH]ccc23)CC1,0.989
20,COc1nc(-c2ccc3c(c2)OCO3)n(-c2ccc(NC(=O)CSc3ccccc3)cc2)n1 [SecinH3],1.24
21,C[C@@H]1CC(=O)NN=C1c1ccc(NN=C(C#N)C#N)cc1 [Levosimendan],1.15
22,Cc1coc2c1C(=O)C(=O)c1c-2ccc2c1CCCC2(C)C [Tanshinone IIA],0.985
23,Nc1nc(N)c2nc(-c3cccc(O)c3)c(-c3cccc(O)c3)nc2n1,0.944
